# Records with an inconclusive call do not appear. A call without a number means that no potency is given here. The source made the active and inactive calls. The call rests on the fitted dose curve; in most records, active means well fitted cell-killing curve with a large enough effect in the repeat runs; inconclusive means weak or mixed curves, or effect the other way; inactive means no such curve, though single readings can be large or run the other way.
# Experiment: qHTS assay to identify small molecule antagonists of the progesterone receptor (PR) signaling pathway - cell viability counter screen (AID 1346798); further: nearly all actives have a fitted effect of over 50% in size
# Conditions: PR-UAS-bla HEK293T viability, CellTiter-Glo luminescence, 16 h; series mostly up to 92.4 µM
# Excerpt: National Center for Advancing Translational Sciences [NCATS]
# NIH Chemical Genomics Center [NCGC]
# U.S. Environmental Protection Agency [EPA]
# National Institutes of Environmental Health Sciences [NIEHS]
# National Toxicology Program [NTP]
# U.S. Food and Drug Administration [FDA]
# Progesterone receptor (PR), a nuclear hormone receptor, plays an important role in development, metabolic homeostasis and reproduction. It is activated by the steroid hormone progesterone. Endocrine disrupting chemicals (EDCs) and their interactions with steroid hormone receptors like PR causes disruption of normal endocrine function. To identify the compounds that inhibit PR signaling, a PR-UAS-bla GripTite cell line i.e. PR-UAS-bla HEK293T (Invitrogen, Carlsbad, CA, USA) containing a beta-lactamase reporter gene under the control of an UAS response element was used to screen Tox21 10K compound library. The cytotoxicity of the Tox21 compound library against the PR-bla cell line was tested in parallel by measuring the cell viability using CellTiter-Glo assay in the same wells.
# Tox21 Assay Protocol Summary:
# PR-UAS-bla HEK293T cells were dispensed at 3,000 cells/4 uL of assay medium containing 2% charcoal stripped FBS per well into black wall/clear-bottom 1536-well plates using a Multidrop Combi (ThermoFisher Scientific, Waltham, MA) dispenser. After the assay plates were incubated at a 37C and 5% CO2 for 4 hr, 23 nL of compounds dissolved in DMSO, positive controls or DMSO only was transferred to the assay plate by a Pintool station (Kalypsys, San Diego, CA), followed by addition of 1 uL of R5020 in assay medium using a Flying Reagent Dispenser (FRD, Aurora Discovery, San Diego, CA). The plates were incubated at 37C and 5% CO2 for 16 hr. Then 1 uL of LiveBLAzer B/G FRET substrate was added using a Flying Reagent Dispenser, the plates were incubated at room temperature for 2 hours, and fluorescence intensity was measured by an Envision plate reader (PerkinElmer, Shelton, CT). For cell viability readout that measures cytotoxicity, 4 uL/well of CellTiter-Glo reagent was added into the assay plates using a FRD. After 30 min incubation at room temperature, the luminescence intensity in the plates was measured using a ViewLux (PerkinElmer) plate reader.
# Potency means the concentration at half of the fitted maximal effect.
SMILES,Potency,"activity change, negative = cytotoxicity"
CCCC(=O)OC(=O)CCC,inactive,
CCCCCCC(O)CCOC(C)=O (stereo not given),inactive,
O=C(C(=O)c1ccco1)c1ccco1,inactive,
CNS(=O)(=O)c1cc(C(=O)N2CCC(CCN3C4CCC3CC(n3c(C)nc5ccccc53)C4)(c3cccc(F)c3)CC2)c(Cl)cc1F (stereo not given),24.3 µM (active),
C=CC(=O)O,inactive,
CCCCOC(=O)CCCCC(=O)OCCCC,inactive,
O=C1[C@@H]2[C@H]3CC[C@H](C3)[C@@H]2C(=O)N1CCCCN1CCN(c2ncccn2)CC1,inactive,
CCCCCCC(CO)CCCC (stereo not given),inactive,
COc1cc(OC)c2ccc(=O)oc2c1,inactive,
CCCCCCC(O)CCCCCCCCCCC(=O)OC (stereo not given),inactive,
c1ccc2sc(SSc3nc4ccccc4s3)nc2c1,,-0.0474% [at 18.9 µM] (inactive)
CCN(CC)c1ccc(C(=C2C=CC(=[N+](CC)CC)C=C2)c2ccc(S(=O)(=O)O)cc2S(=O)(=O)[O-])cc1,30.6 µM (active),
CC1CCCO1 (stereo not given),inactive,
COC(C)(C)OC,inactive,
O=[N+]([O-])C1(Br)COCOC1,inactive,
CCCCOCCOC(=O)c1cccnc1,inactive,
COc1ccc(N)c([N+](=O)[O-])c1,inactive,
Cc1cn([C@H]2C[C@H](F)[C@@H](CO)O2)c(=O)[nH]c1=O,inactive,
CNC1CCCN(c2c(F)cc3c(=O)c(C(=O)O)cn(C4CC4)c3c2OC)C1 (stereo not given),inactive,
CSSc1ccoc1C,inactive,

SMILES,Potency,"activity change, negative = cytotoxicity"
O=C(NC(Cc1cc(=O)[nH]c2ccccc12)C(=O)O)c1ccc(Cl)cc1 (stereo not given),inactive,
Nc1ccc(F)cc1,inactive,
C1CCCCC1,inactive,
COc1ccc(C)cc1,inactive,
CCCCCCOC(=O)CCCCC,inactive,
CC1CCCC(=O)C1=O (stereo not given),inactive,
Cc1cccc(C)c1NC(=O)c1cc(S(N)(=O)=O)c(Cl)cc1O,inactive,
CC(C)N(C)C,inactive,
O=C(O)CO,inactive,
BrC(Br)C(Br)Br,inactive,
Cc1ccc(NC(=O)N(C)C)cc1NC(=O)N(C)C,inactive,
CC(C)(O)c1coc(S(=O)(=O)NC(=O)Nc2c3c(cc4c2CCC4)CCC3)c1,inactive,
CC(=O)OCC1=C(C(=O)O)N2C(=O)[C@@H](NC(=O)CSc3ccncc3)[C@H]2SC1,inactive,
CC1CCC(C(C)CS)CC1S (stereo not given),inactive,
COC(=O)c1sccc1S(N)(=O)=O,inactive,
O=C(O)CN1C(=O)c2cccc3cccc(c23)C1=O,inactive,
CC(=O)Oc1cccc(O)c1,inactive,
CC(=O)OCCC1CCCCC1,inactive,
CCCCCCCCCCCCCC(=O)OCC(O)CO (stereo not given),inactive,
CC(C)(C)NCC(O)COc1cccc2c1C[C@H](O)[C@H](O)C2 (stereo not given in full),inactive,

# — PubChem BioAssay (Tox21)
